# Data: PubChem BioAssay (NCATS)
# Records with an inconclusive call do not appear. Entries that show only a call come without a potency. The source holds several records for some structures; these can differ, active in one and inactive in another. Active and inactive are the calls of the source. Calls come from the whole dose curve; as a rule, active = well fitted inhibition curve with a large enough effect; inconclusive = small, poorly fitted or top-dose-only effect; inactive = flat fitted curve, though single readings scatter.
# How the values were obtained:
# [1] = molecular target: Luciferin 4-monooxygenase (Photinus pyralis) (UniProt P08659); test: Biochemical firefly luciferase enzyme assay for NPC (AID 624030); note: nearly all actives have a fitted effect of over 70% in size
# Method in brief: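 Direct inhibition of firefly luciferase enzyme (10 nM final, 50 mM Tris Acetate) assessed by luminescence within 5 minutes. Percent activity scaled between DMSO and PTC124 positive control, with concentration-effect curves classified by fit quality and response.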
# [2] = system: AA1029; test: qHTS profiling for inhibitors of Plasmodium falciparum proliferation (AID 504749); note: nearly all actives have a fitted effect of over 60% in size; settings: P. falciparum in erythrocytes, SYBR Green DNA, 72 h; series mostly up to 28.7 µM
# Method in brief: (§1)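 Infected RBCs, 0.3% parasitemia/2.5% Hct final; cpd 72 h, 37 C, 5% CO2; lysis buffer with saponin/triton/SYBR Green I, o/n RT dark; FI 485/535; norm. to artemisinin (0.29 uM) and DMSO.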
# [3] = system: AS120; test: as above; settings: P. falciparum in erythrocytes, SYBR Green DNA, 72 h; series mostly up to 28.7 µM
# Method in brief: as §1
# [4] = system: CP194; test: as above; settings: P. falciparum in erythrocytes, SYBR Green DNA, 72 h; series mostly up to 28.7 µM
# Method in brief: as §1
# [5] = system: CP203; test: as above; settings: P. falciparum in erythrocytes, SYBR Green DNA, 72 h; series mostly up to 28.7 µM
# Method in brief: as §1
# [6] = system: CP211; test: as above; settings: P. falciparum in erythrocytes, SYBR Green DNA, 72 h; series mostly up to 28.7 µM
# Method in brief: as §1
# [7] = system: CP268; test: as above; settings: P. falciparum in erythrocytes, SYBR Green DNA, 72 h; series mostly up to 28.7 µM
# Method in brief: as §1
# [8] = system: CP269; test: as above; settings: P. falciparum in erythrocytes, SYBR Green DNA, 72 h; series mostly up to 28.7 µM
# Method in brief: as §1
# [9] = system: CP305; test: as above; settings: P. falciparum in erythrocytes, SYBR Green DNA, 72 h; series mostly up to 28.7 µM
# Method in brief: as §1
# [10] = system: CP329; test: as above; settings: P. falciparum in erythrocytes, SYBR Green DNA, 72 h; series mostly up to 28.7 µM
# Method in brief: as §1
# [11] = system: FAB9; test: as above; settings: P. falciparum in erythrocytes, SYBR Green DNA, 72 h; series mostly up to 28.7 µM
# Method in brief: as §1
# [12] = system: JCK; test: as above; settings: P. falciparum in erythrocytes, SYBR Green DNA, 72 h; series mostly up to 28.7 µM
# Method in brief: as §1
# [13] = system: N140; test: as above; settings: P. falciparum in erythrocytes, SYBR Green DNA, 72 h; series mostly up to 28.7 µM
# Method in brief: as §1
# [14] = system: PAD; test: as above; settings: P. falciparum in erythrocytes, SYBR Green DNA, 72 h; series mostly up to 28.7 µM
# Method in brief: as §1
# [15] = system: PC15; test: as above; settings: P. falciparum in erythrocytes, SYBR Green DNA, 72 h; series mostly up to 28.7 µM
# Method in brief: as §1
# [16] = system: SC27B; test: as above; settings: P. falciparum in erythrocytes, SYBR Green DNA, 72 h; series mostly up to 28.7 µM
# Method in brief: as §1
# [17] = system: TAB109; test: as above; settings: P. falciparum in erythrocytes, SYBR Green DNA, 72 h; series mostly up to 28.7 µM
# Method in brief: as §1
# [18] = system: TAB113; test: as above; settings: P. falciparum in erythrocytes, SYBR Green DNA, 72 h; series mostly up to 28.7 µM
# Method in brief: as §1
# [19] = system: TAB165; test: as above; settings: P. falciparum in erythrocytes, SYBR Green DNA, 72 h; series mostly up to 28.7 µM
# Method in brief: as §1
# [20] = system: CP237; test: as above; settings: P. falciparum in erythrocytes, SYBR Green DNA, 72 h; series mostly up to 28.7 µM
# Method in brief: as §1
# Potency is the fitted concentration of half-maximal effect.
# Sequence of Luciferin 4-monooxygenase (Photinus pyralis) (P08659 whole entry, looked up): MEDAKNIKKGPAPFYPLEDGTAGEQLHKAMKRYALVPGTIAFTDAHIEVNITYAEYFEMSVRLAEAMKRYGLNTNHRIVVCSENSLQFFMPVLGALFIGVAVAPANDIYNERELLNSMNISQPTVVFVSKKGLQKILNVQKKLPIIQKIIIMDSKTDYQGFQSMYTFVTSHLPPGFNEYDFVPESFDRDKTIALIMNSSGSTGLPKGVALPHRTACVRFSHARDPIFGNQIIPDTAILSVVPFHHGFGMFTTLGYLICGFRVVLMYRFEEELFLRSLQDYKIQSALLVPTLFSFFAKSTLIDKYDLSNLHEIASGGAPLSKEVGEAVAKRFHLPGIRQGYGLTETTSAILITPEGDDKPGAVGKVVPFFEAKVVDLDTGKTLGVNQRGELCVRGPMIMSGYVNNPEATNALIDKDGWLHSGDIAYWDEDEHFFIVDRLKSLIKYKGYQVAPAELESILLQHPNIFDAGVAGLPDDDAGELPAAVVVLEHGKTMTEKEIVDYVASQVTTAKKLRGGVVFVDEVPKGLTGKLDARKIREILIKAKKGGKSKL
Compound,Potency [1],Potency [2],Potency [3],Potency [4],Potency [5],Potency [6],Potency [7],Potency [8],Potency [9],Potency [10],Potency [11],Potency [12],Potency [13],Potency [14],Potency [15],Potency [16],Potency [17],Potency [18],Potency [19],Potency [20]
CCCCCOC(=O)Nc1nc(=O)n(C2O[C@H](C)[C@@H](O)[C@@H]2O)cc1F (some centres not stated),inactive,inactive,inactive,inactive,inactive,inactive,inactive,inactive,inactive,inactive,inactive,inactive,inactive,inactive,inactive,inactive,inactive,inactive,inactive,–
C[C@@H](O)[C@@H]1C(=O)N2C(C(=O)O)=C([C@H]3CCCO3)S[C@H]12,inactive,inactive,inactive,inactive,inactive,inactive,inactive,inactive,inactive,inactive,inactive,inactive,inactive,inactive,inactive,inactive,inactive,inactive,inactive,inactive
C[C@@H]1CCN(C(=O)[C@H](CCCNC(=N)N)NS(=O)(=O)c2cccc3c2NC[C@H](C)C3)[C@@H](C(=O)O)C1,inactive,inactive,inactive,inactive,–,inactive,inactive,inactive,inactive,inactive,inactive,inactive,inactive,inactive,inactive,inactive,inactive,inactive,inactive,inactive
Cc1ccccc1N1C(=O)c2cc(N)ccc2N/C1=C\F,inactive,inactive,inactive,inactive,inactive,inactive,inactive,inactive,inactive,inactive,inactive,inactive,inactive,inactive,inactive,inactive,inactive,inactive,inactive,inactive
COC1CC2CCC(C)[C@](O)(O2)C(=O)C(=O)N2CCCCC2C(=O)OC(C(C)CC2CCC(O)C(OC)C2)CC(=O)C(C)/C=C(/C)C(O)C(OC)C(=O)C(C)CC(C)C=CC=C/C=C\1C (some centres not stated),inactive,2.24 µM (active),1.12 µM (active),3.38 µM (active),1.69 µM (active),4.26 µM (active),6.01 µM (active),4.26 µM (active),5.36 µM (active),4.26 µM (active),8.91 µM (active),10 µM (active),1.26 µM (active),1.26 µM (active),4.47 µM (active),2 µM (active),2.24 µM (active),1.41 µM (active),1.12 µM (active),2.82 µM (active)
CO/N=C(/C(=O)N[C@@H]1C(=O)N2C(C(=O)O)=C(CSc3nnnn3C)CS[C@H]12)c1csc(N)n1,inactive,inactive,inactive,inactive,–,inactive,inactive,inactive,inactive,inactive,inactive,inactive,inactive,inactive,inactive,inactive,inactive,inactive,inactive,inactive
COc1ccc(S(=O)(=O)N2c3ccc(Cl)cc3[C@](O)(c3ccccc3Cl)[C@@H]2C(=O)N2CCC[C@H]2C(N)=O)cc1OC,inactive,–,–,inactive,inactive,inactive,inactive,inactive,inactive,inactive,inactive,inactive,–,–,–,–,inactive,inactive,–,–
CC1CN(c2c(F)c(N)c3c(=O)c(C(=O)O)cn(C4CC4)c3c2F)CC(C)N1 (configuration not stated),inactive,inactive,inactive,inactive,inactive,inactive,inactive,inactive,inactive,inactive,inactive,inactive,inactive,inactive,inactive,inactive,inactive,inactive,inactive,inactive
CC1=C(c2ccc(NN=C(C#N)C#N)cc2)NNC(=O)C1,14.4 µM (active),inactive,inactive,inactive,inactive,inactive,inactive,inactive,inactive,inactive,inactive,inactive,inactive,inactive,inactive,inactive,inactive,–,inactive,inactive
CC(C)(C)NC[C@H](O)CSc1nc(-c2ccc(C(N)=O)s2)cs1,inactive,inactive,inactive,inactive,inactive,inactive,inactive,inactive,inactive,inactive,inactive,inactive,inactive,inactive,inactive,inactive,inactive,–,inactive,inactive
N#C/C(=C1/SCC(c2ccccc2Cl)S1)n1ccnc1 (configuration not stated),inactive,inactive,–,inactive,inactive,inactive,inactive,inactive,inactive,inactive,inactive,inactive,–,–,inactive,–,inactive,inactive,12.6 µM (active),inactive
Cc1cc2nc3c(=O)[nH]c(=O)nc-3n(CC(O)C(O)C(O)COP(=O)(O)O)c2cc1C (configuration not stated),inactive,inactive,inactive,inactive,inactive,inactive,inactive,inactive,inactive,inactive,inactive,inactive,inactive,inactive,inactive,inactive,inactive,inactive,inactive,inactive
C#C[C@]1(O)CC[C@H]2[C@H]3[C@H](CC[C@@]21C)C1=C(CC(=O)CC1)C[C@@H]3C,inactive,inactive,inactive,inactive,inactive,inactive,inactive,inactive,inactive,inactive,inactive,inactive,inactive,inactive,inactive,inactive,inactive,inactive,inactive,inactive
COc1ccc(C(=O)/C(Br)=C/C(=O)O)cc1,inactive,inactive,–,–,inactive,–,inactive,–,–,inactive,inactive,inactive,inactive,inactive,inactive,–,–,–,–,inactive
CC1(C)O[C@@H]2C[C@H]3[C@@H]4CCC5=CC(=O)C=C[C@]5(C)[C@H]4C(O)C[C@]3(C)[C@]2(C(=O)CO)O1 (some centres not stated),inactive,–,–,inactive,inactive,inactive,inactive,inactive,inactive,inactive,inactive,inactive,11.2 µM (active),–,inactive,–,inactive,inactive,–,–
C=C(CC[C@@H](C)[C@H]1CCC2[C@]1(C)CC[C@]13C[C@@]14CCC(OC(=O)/C=C/c1ccc(O)c(OC)c1)C(C)(C)[C@@H]4CC[C@@]23C)C(C)C (some centres not stated),inactive,inactive,inactive,inactive,inactive,inactive,inactive,inactive,inactive,inactive,inactive,inactive,inactive,inactive,inactive,inactive,inactive,inactive,inactive,inactive
C/C(=C(/CCOC(=O)C(C)C)SS/C(CCOC(=O)C(C)C)=C(\C)N(C=O)Cc1cnc(C)nc1N)N(C=O)Cc1cnc(C)nc1N,inactive,inactive,inactive,inactive,inactive,inactive,inactive,inactive,inactive,–,inactive,inactive,inactive,inactive,inactive,inactive,inactive,inactive,inactive,inactive
CNC1=CN(O)C(c2ccccc2)=c2cc(Cl)ccc2=N1,inactive,–,11.2 µM (active) and inactive,4.26 µM (active),4.26 µM (active),4.26 µM (active),4.26 µM (active),3.79 µM (active),1.69 µM (active),3.79 µM (active) and inactive,2.51 µM (active),inactive,–,–,inactive,–,3.55 µM (active),2.82 µM (active),4.47 µM (active),inactive
CC1=C[C@@H](O)CC(C)(C)[C@@H]1/C=C/C(C)=C/C=C/C(C)=C/C=C/C=C(C)/C=C/C=C(C)/C=C/C1=C(C)C[C@H](O)CC1(C)C,inactive,–,–,inactive,inactive,inactive,inactive,inactive,inactive,inactive,–,–,11.2 µM (active),–,–,–,inactive,–,–,–
C[C@]12CC[C@@H]3c4ccc(O)cc4C[C@@H](CCCCCCCCCS(=O)CCCC(F)(F)C(F)(F)F)C3[C@@H]1CC[C@@H]2O (some centres not stated),inactive,7.08 µM (active),2.51 µM (active),–,–,–,–,–,10.7 µM (active),–,8.91 µM (active),17.8 µM (active),2.24 µM (active),3.98 µM (active),11.2 µM (active),2.82 µM (active),10 µM (active),4.47 µM (active),2.24 µM (active),5.01 µM (active)
OCC(O)C(O)C(O)C(O)CO (configuration not stated),inactive,inactive,inactive,inactive,inactive,inactive,inactive,inactive,inactive,inactive,inactive,inactive,inactive,inactive,inactive,inactive,inactive,inactive,inactive,inactive
Cc1c(C)c2c(c(C)c1O)CCC(C)(CCCC(C)CCCC(C)CCCC(C)C)O2 (configuration not stated),inactive,inactive,inactive,inactive,inactive,inactive,inactive,inactive,inactive,inactive,inactive,inactive,inactive,inactive,inactive,inactive,inactive,inactive,inactive,inactive
CCC(C)C(N)C(=O)O (configuration not stated),inactive,inactive,inactive,inactive,inactive,inactive,inactive,inactive,inactive,inactive,inactive,inactive,inactive,inactive,inactive,inactive,inactive,inactive,inactive,inactive
Cn1cc(C(=O)[C@@H]2CCc3[nH]cnc3C2)c2ccccc21,inactive,inactive,inactive,inactive,inactive,inactive,inactive,inactive,inactive,inactive,inactive,inactive,inactive,inactive,inactive,inactive,inactive,inactive,inactive,inactive
